# According to PubChem BioAssay (NCATS):
# Records with an inconclusive call do not appear. A call without a number means that no potency is given here. Values without a mark were called inactive. Active and inactive are the calls of the source. Calls come from the whole dose curve; as a rule, active = well fitted cell-killing curve with a large enough effect; inconclusive = small, poorly fitted or top-dose-only effect, or effect the other way; inactive = flat fitted curve, though single readings scatter.
# Key:
# Experiment in all cases: Primary qHTS to identify gynecologic anti-cancer compounds using libraries of approved drugs and bioactive compounds (AID 1345084); note: nearly all actives have a fitted effect of over 55% in size
# C33A = details: Gynecologic cancer cell panel viability, ATPlite luminescence, 48 h; series mostly up to 57.5 µM
# Summary of the method: (§1)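 Cell viability after 48 h drug treatment, ATPlite luminescence readout; five doses.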
# CAOV3 = details: Gynecologic cancer cell panel viability, ATPlite luminescence, 48 h; series mostly up to 57.5 µM
# Summary of the method: as §1
# CASKI = details: Gynecologic cancer cell panel viability, ATPlite luminescence, 48 h; series mostly up to 57.5 µM
# Summary of the method: as §1
# Es-2 = details: Gynecologic cancer cell panel viability, ATPlite luminescence, 48 h; series mostly up to 57.5 µM
# Summary of the method: as §1
# HeLa = details: Gynecologic cancer cell panel viability, ATPlite luminescence, 48 h; series mostly up to 57.5 µM
# Summary of the method: as §1
# Hek293T = details: Gynecologic cancer cell panel viability, ATPlite luminescence, 48 h, control line for the selectivity index; series mostly up to 57.5 µM
# Summary of the method: as §1
# Potency is the fitted concentration of half-maximal effect.
SMILES,Potency (C33A),Potency (CAOV3),Potency (CASKI),Potency (Es-2),Potency (HeLa),Potency (Hek293T),"activity change, negative = cytotoxicity (C33A)","activity change, negative = cytotoxicity (CAOV3)","activity change, negative = cytotoxicity (CASKI)","activity change, negative = cytotoxicity (Es-2)","activity change, negative = cytotoxicity (HeLa)","activity change, negative = cytotoxicity (Hek293T)"
Cc1cccc(S(=O)(=O)N2CCC[C@@H]2CCN2CCC(C)CC2)c1,inactive,inactive,inactive,inactive,inactive,inactive,–,–,–,–,–,–
COC(=O)C1=COC(O[C@@H]2O[C@H](CO)[C@@H](O)[C@H](O)[C@H]2O)[C@H]2[C@@H]1[C@H](OC(=O)CCc1ccc(O)cc1)C[C@]2(C)O (some centres not stated),inactive,inactive,inactive,inactive,inactive,inactive,–,–,–,–,–,–
CC1=CC(=O)CC(C)(CO)C1(O)/C=C/C(C)O[C@@H]1O[C@H](CO)[C@@H](O)[C@H](O)[C@H]1O (some centres not stated),inactive,inactive,inactive,inactive,inactive,inactive,–,–,–,–,–,–
O=S(=O)(NC1CCC(c2cc(F)ccc2F)(S(=O)(=O)c2ccc(Cl)cc2)CC1)C(F)(F)F (configuration not stated),inactive,inactive,inactive,inactive,inactive,inactive,–,–,–,–,–,–
Cc1ccccc1NC(=O)Nc1ccc(CC(=O)N(C)[C@@H](CC(C)C)C(=O)NCC[C@H](NC(=O)[C@@H]2CCCN2S(=O)(=O)c2cc(Cl)cc(Cl)c2)C(=O)O)cc1,inactive,inactive,inactive,inactive,inactive,inactive,–,–,–,–,–,–
COc1cc(C(=O)OC[C@@]2(O)CO[C@@H](O[C@H]3[C@H](Oc4ccc(C(=O)O)cc4OC)O[C@H](CO)[C@@H](O)[C@@H]3O)[C@@H]2O)ccc1O,inactive,inactive,inactive,inactive,inactive,inactive,–,–,–,–,–,–
CC(CCC1(O)OC2CC3C4CCC5CC(O[C@@H]6O[C@H](CO)[C@@H](O)[C@H](O)[C@H]6O[C@@H]6O[C@@H](C)[C@H](O)[C@@H](O)[C@H]6O)C(O)CC5(C)C4CCC3(C)C2C1C)CO[C@@H]1O[C@H](CO)[C@@H](O)[C@H](O)[C@H]1O (some centres not stated),–,–,–,–,–,–,3.88% [at 11.6 µM],-13.8% [at 11.6 µM],-0.222% [at 11.6 µM],-3.1% [at 11.6 µM],3.09% [at 11.6 µM],17.8% [at 11.6 µM]
CC(C)[C@@H]1C(=O)N(S(C)(=O)=O)[C@@H]2CCN(C(=O)/C=C/CN3CCCCC3)[C@H]21,inactive,inactive,inactive,inactive,inactive,inactive,–,–,–,–,–,–
CC(=O)OC[C@@]12C(=O)C[C@@H](C)[C@]3(C[C@@H](c4ccoc4)O[C@H]3OC(C)=O)[C@H]1CCC[C@]21CO1,inactive,inactive,inactive,inactive,inactive,inactive,–,–,–,–,–,–
CC(C)C[C@H](CC(=O)NO)C(=O)N[C@@H](Cc1ccc2ccccc2c1)C(=O)N[C@@H](C)C(=O)NCCN,inactive,inactive,inactive,inactive,inactive,inactive,–,–,–,–,–,–
O=C(Nc1c(-c2cccs2)nc2ccccn12)c1ccc(Cl)cc1,inactive,inactive,inactive,inactive,inactive,inactive,–,–,–,–,–,–
O=C1OCC(c2ccccc2)=C1Cc1ccccc1,inactive,inactive,inactive,inactive,inactive,inactive,–,–,–,–,–,–
COc1c2cc(c(O)c1OC)-c1cc(ccc1O)CCC(O)CCCC2 (configuration not stated),inactive,inactive,inactive,inactive,inactive,inactive,–,–,–,–,–,–
Cc1[nH]c2ccccc2c1CCNC(=O)c1ccccc1F,inactive,inactive,inactive,inactive,inactive,inactive,–,–,–,–,–,–
COC(=O)CC1CC(c2ccc(O)cc2)=NO1 (configuration not stated),inactive,inactive,inactive,inactive,inactive,inactive,–,–,–,–,–,–
C=C1CCC2C(C)(C(=O)O)CCCC2(C)C1CCC(C)CC(=O)O (configuration not stated),inactive,inactive,inactive,inactive,inactive,inactive,–,–,–,–,–,–
CC(C)(C)c1ccc(S(=O)(=O)Nc2ccc(Cl)cc2C(=O)c2cc[n+]([O-])cc2)cc1,inactive,inactive,inactive,inactive,inactive,inactive,–,–,–,–,–,–
CC(Cc1cc2c(c(C(N)=O)c1)N(CCCO)CC2)NCCOc1ccccc1OCC(F)(F)F (configuration not stated),inactive,inactive,inactive,inactive,inactive,inactive,–,–,–,–,–,–
O=C(CC(c1ccccc1)c1ccccc1)N1CCN(C(c2ccccc2)c2ccccc2)CC1,inactive,inactive,inactive,inactive,inactive,inactive,–,–,–,–,–,–
CCCN1CCN(c2ccc(C(=O)NC3(C(=O)NCC#N)CCCCC3)cc2)CC1,inactive,inactive,inactive,inactive,inactive,inactive,–,–,–,–,–,–
Cc1ccc(S(=O)(=O)n2ccc(-c3c(-c4ccc(Cl)cc4)noc3C)n2)cc1,8.91 µM (active),inactive,inactive,inactive,inactive,inactive,–,–,–,–,–,–

SMILES,Potency (C33A),Potency (CAOV3),Potency (CASKI),Potency (Es-2),Potency (HeLa),Potency (Hek293T),"activity change, negative = cytotoxicity (C33A)","activity change, negative = cytotoxicity (CAOV3)","activity change, negative = cytotoxicity (CASKI)","activity change, negative = cytotoxicity (Es-2)","activity change, negative = cytotoxicity (HeLa)","activity change, negative = cytotoxicity (Hek293T)"
CC(C)(C)C(=O)CN1C(=O)[C@H](NC(=O)Nc2cccc(C(=O)O)c2)CN(C2CCCCC2)c2ccccc21,inactive,inactive,inactive,inactive,inactive,inactive,–,–,–,–,–,–
COc1cc(/C=C/CO)cc(OC)c1O[C@@H]1O[C@H](CO[C@@H]2O[C@H](CO)[C@@H](O)[C@H](O)[C@H]2O)[C@@H](O)[C@H](O)[C@H]1O,inactive,inactive,inactive,inactive,inactive,inactive,–,–,–,–,–,–
CC(=O)CC1CCC(C(C)C(=O)OCC(O)CO)O1 (configuration not stated),inactive,inactive,inactive,inactive,inactive,inactive,–,–,–,–,–,–
CC(=O)O[C@@H]1[C@@H](O)[C@H](C)O[C@@H](O[C@H]2[C@@H]3C=CO[C@@H](O[C@@H]4O[C@H](CO)[C@@H](O)[C@H](O)[C@H]4O)[C@@H]3[C@@]3(CO)O[C@@H]23)[C@@H]1OC(=O)/C=C/c1ccccc1,inactive,inactive,inactive,inactive,inactive,inactive,–,–,–,–,–,–
C=C[C@H]1[C@H](O[C@@H]2O[C@H](CO)[C@@H](O)[C@H](O)[C@H]2O)OC=C(C(=O)OC)[C@H]1CCOC(=O)c1cc(O)c(O)c(O)c1,inactive,inactive,inactive,inactive,inactive,inactive,–,–,–,–,–,–
CC1(C)CC[C@]2(CO[C@@H]3O[C@H](CO)[C@@H](O)[C@H](O)[C@H]3O)[C@@H](O)C[C@]3(C)C(=CCC4[C@@]5(C)CC[C@H](O[C@@H]6O[C@H](CO[C@@H]7O[C@H](CO[C@@H]8OC[C@@H](O)[C@H](O)[C@H]8O)[C@@H](O)[C@H](O)[C@H]7O)[C@@H](O)[C@H](O)[C@H]6O)C(C)(C)C5CC[C@]43C)[C@@H]2C1 (some centres not stated),–,–,–,–,–,–,4.63% [at 11.6 µM],5.01% [at 11.6 µM],-3.94% [at 11.6 µM],4.96% [at 11.6 µM],-7.27% [at 11.6 µM],1.89% [at 11.6 µM]
C=C(CCC1=C(C)[C@H]2[C@H](CC3[C@@H]4CC=C5C[C@@H](O)C[C@@H](O)[C@]5(C)C4[C@H](O)C[C@@]32C)O1)CO[C@@H]1O[C@H](CO)[C@@H](O)[C@H](O)[C@H]1O (some centres not stated),1.26 µM (active),3.55 µM (active),3.16 µM (active),3.16 µM (active),3.16 µM (active),3.16 µM (active),–,–,–,–,–,–
CC1CC(O)/C=C/C(O)C(O)CC(=O)Cc2c(Cl)c(O)cc(O)c2C(=O)O1 (configuration not stated),inactive,inactive,inactive,inactive,inactive,inactive,–,–,–,–,–,–
COc1cc(O)cc(/C=C/c2ccc(O[C@@H]3O[C@H](CO)[C@@H](O)[C@H](O)[C@H]3O)cc2)c1,inactive,inactive,inactive,inactive,inactive,inactive,–,–,–,–,–,–
CO[C@H]1/C=C\O[C@@]2(C)Oc3c(C)c(O)c4c(O)c(c5c(nc6cc(C)ccn65)c4c3C2=O)NC(=O)/C(C)=C\C=C/[C@H](C)[C@H](O)[C@@H](C)[C@@H](O)[C@@H](C)[C@H](OC(C)=O)[C@@H]1C,inactive,inactive,inactive,inactive,inactive,inactive,–,–,–,–,–,–
CC(C)N(CCCCOCC(=O)NS(C)(=O)=O)c1cnc(-c2ccccc2)c(-c2ccccc2)n1,inactive,inactive,inactive,inactive,inactive,inactive,–,–,–,–,–,–
C=C1[C@@H]2CC[C@@H]3[C@@](CCC4C(C(=O)O)(C(=O)O)C[C@@H](O[C@@H]5O[C@H](CO)[C@@H](O)[C@H](O)[C@H]5OC(=O)CC(C)C)C[C@]43C)(C2)[C@H]1O (some centres not stated),inactive,inactive,inactive,inactive,inactive,inactive,–,–,–,–,–,–
CC1(C)CC[C@]2(C(=O)O)CC[C@]3(C)C(=CCC4[C@@]5(C)CC[C@H](O[C@@H]6O[C@H](C(=O)O)[C@@H](O[C@@H]7OC[C@@H](O)[C@H](O)[C@H]7O)[C@H](O)[C@H]6O)C(C)(C)C5CC[C@]43C)C2C1O (some centres not stated),inactive,inactive,inactive,inactive,inactive,inactive,–,–,–,–,–,–
COC(=O)C[C@H]1C(C)(C)[C@H](OC(=O)C(C)C)[C@@]2(O)C(=O)[C@]1(C)C1CC[C@]3(C)C(CC(=O)O[C@H]3c3ccoc3)[C@]13O[C@@H]32 (some centres not stated),inactive,inactive,inactive,inactive,inactive,inactive,–,–,–,–,–,–
C[C@@H]1O[C@@H](O[C@@H]2[C@@H](O[C@@H]3O[C@@H](C)[C@H](O[C@@H]4OC[C@H](O)[C@H](O[C@@H]5OC[C@@H](O)[C@H](O)[C@H]5O)[C@H]4O)[C@@H](O[C@@H]4OC[C@](O)(CO)[C@H]4O)[C@H]3O)[C@H](OC(=O)[C@]34CCC(C)(C)C[C@H]3C3=CCC5[C@@]6(C)C[C@H](O)[C@H](O[C@@H]7O[C@H](CO[C@@H]8OC[C@H](O)[C@H](O)[C@H]8O)[C@@H](O)[C@H](O)[C@H]7O)C(C)(C)C6CC[C@@]5(C)[C@]3(C)C[C@H]4O)OC[C@H]2O)[C@H](O)[C@H](O)[C@H]1O (some centres not stated),–,–,–,–,–,–,-0.354% [at 6.55 µM],6.96% [at 6.55 µM],-5.17% [at 6.55 µM],0.628% [at 6.55 µM],4.56% [at 6.55 µM],-4.92% [at 6.55 µM]
C[C@@H](O)[C@H](NC(=O)c1ccc(C#Cc2ccc(CN3CCOCC3)cc2)cc1)C(=O)NO,inactive,inactive,inactive,inactive,inactive,inactive,–,–,–,–,–,–
CC1C=CC2CCCCC2C1CCC1CC(O)CC(=O)O1 (configuration not stated),inactive,inactive,inactive,inactive,inactive,inactive,–,–,–,–,–,–
COc1cc(O)c([C@@H](CC(=O)N2CC(C)CC(C)C2)c2ccc3c(c2)OCO3)c(OC)c1 (some centres not stated),inactive,inactive,inactive,inactive,inactive,inactive,–,–,–,–,–,–
CC1CCCCN1S(=O)(=O)c1ccc(N2CCCC2=O)cc1 (configuration not stated),inactive,inactive,inactive,inactive,inactive,inactive,–,–,–,–,–,–
C=C[C@@]12COC(=O)C(=C)C1[C@@H](O)[C@H](C(=C)C(=O)OC)[C@@H](OC(=O)C(=C)CO)C2 (some centres not stated),inactive,inactive,inactive,inactive,inactive,inactive,–,–,–,–,–,–
Cc1cc(C)cc(C(=O)NOCCCCCC(=O)NO)c1,3.98 µM (active),8.91 µM (active),7.08 µM (active),3.16 µM (active),3.16 µM (active),3.55 µM (active),–,–,–,–,–,–
